Experimental findings from PubChem BioAssay AID1236 (Emory University Molecular Libraries Screening Center, 2008) are described below.

Hit rate of the full screen: of about 220,000 compounds, about 800 (0.36%) were called active.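 How the source made its calls: active means inhibition above about 50% (limit read from the data); inactive means the rest.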 Many of the other results were omitted from the sample, so actives are more common in it than they were.

The experiment deals with calpain II (m-calpain), Sus scrofa. The experiment is described as follows: m-calpain protease activity blockers – biochemical, fluorogenic peptide substrate, 1536-well, primary screen (AID 1236). The settings on record: purified calpain II, 30 min, at 16 µM, active compounds read high.
As for `COc1ccc(OCC(=O)NNC(=O)c2ccc(-c3ccccc3)cc2)cc1`, the inhibition was -4.48% (inactive). The figure for `Cc1ccc(OCCCn2c(=O)oc3ccccc32)cc1` is 21.8% (inactive); for `Cc1ccc(NN=C2C(=O)OC(C)(C)OC2=O)c(C)c1` it is 6.22% (inactive). The figure for `CCOc1cc(/C=C(/C#N)c2ccc(Cl)cc2)cc(Cl)c1OCC(=O)O` is 50.5% (active); for `CNc1nc(SC)nc(N(C#N)CC(=O)OC)n1` it is -4.33% (inactive). For the molecule `O=C(Nc1nnc(C2CC2)s1)c1ccccn1`, the inhibition was -3.35% (inactive). As for `CCOc1cc(/C=N/NC(=O)OC)ccc1OCCSc1ccc(Cl)cc1`, the figure is -7.99% (inactive); as for `COc1ccccc1NC(=O)c1c(Br)cnn1C`, -19.7% (inactive); as for `CSCc1cc(N(C)C)nc(SCc2ccc(Cl)cc2Cl)n1`, 8.94% (inactive).

On to `Cc1nc(-c2ccccc2)sc1C(=O)/C=C/c1ccccc1`, for which the inhibition is -0.94% (inactive). The figure for `CC(C)Cc1nnc(NC(=O)CCC(=O)Nc2ccc3cn[nH]c3c2)s1` is -10.5% (inactive); for `CS(=O)(=O)c1ccc2nc(NC(=O)c3ccc(Cl)nc3)sc2c1` it is 8.84% (inactive). As for `COC(=O)CCCC1=CC2=CC(=O)C(C)(OC(=O)c3cccs3)C(=O)C2=CN1c1cccc(C#N)c1` (stereo not given), the figure is -53.3% (inactive); as for `O=c1c2ccccc2c(-c2ccccc2)nn1Cc1ccccc1`, 11.2% (inactive); as for `O=C(O)C1=C[C@H](c2cccs2)C[C@H](OCCCCO)O1`, -6.55% (inactive). As for `Cc1cccc2cc3c(N)c(C(=O)N4CCCc5ccccc54)sc3nc12`, the figure is -64.7% (inactive); as for `CC(C)NC(=S)NN=C1CCCCCCCCCCC1`, 54.9% (active); as for `COc1ccc(OC(C)C(=O)Nc2cccnc2)cc1` (stereo not given), -45% (inactive). On to `COc1ccc(O[C@H]2C=C[C@@H](c3ccccc3)O[C@@H]2CO/N=C/C[C@@H]2C=C[C@H](OC(C)=O)[C@@H](COC(C)=O)O2)cc1`, for which the inhibition is 27% (inactive). With `CC1CN/C(=C\C(=O)c2ccc(Br)cc2)C(=O)N1` (stereo not given), the inhibition was 14.4% (inactive). The figure for `C=CCNc1nc(Nc2ccc(Cl)cc2)nc(OC)n1` is -20.2% (inactive); for `CCCc1cc(-c2n[nH]c(=S)n2CC)c2ccccc2n1` it is -40.7% (inactive); for `Oc1c(Cl)cc(Cl)c(Cl)c1Cc1c(O)c(Cl)cc(Cl)c1Cl` it is 109% (active). The figure for `CC1(C)CCSC(/C=C/c2ccccc2)=N1` is -19.7% (inactive); for `CCn1c(SCC(=O)N/N=C/c2ccccc2OCC(=O)O)nnc1-c1ccc(C(C)(C)C)cc1` it is -10.5% (inactive).
